Laboratory results as given in the supplement of paper PMC11006884.
Targets with a hit are over-represented here; the source holds about 6,500 in all. About 2% of all pairs of compound and target were hits. A number with no mark means an inactive call.

compound: COC(=O)C#Cc1ccccc1 [methyl 3-phenylpropiolate]; assay: log2 ratio of iodoacetamide-alkyne labeling of the cysteine site, DMSO over compound (competition); higher = stronger covalent engagement of the cysteine by the compound, active = 1 or more; conditions: 500 µM; treatment time 1 h; system: HEK293T cell lysate
In short: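 HEK293T lysate (2 mg/mL) was treated with DMSO or electrophile (500 µM, 1 h, ambient temperature), then iodoacetamide alkyne (1 h), clicked to sCIP-TMT reagents, pooled, trypsin-digested overnight at 37 °C, streptavidin-enriched and acid-eluted. Peptides were run on Orbitrap Eclipse LC-MS/MS with FAIMS and quantified in FragPipe. The log2 competition ratio per cysteine is mean control-channel over mean compound-channel reporter intensity. Duplicate channels and three replicates were used, and cysteines quantified in only one replicate were excluded.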

Chain of UniProt P06733 (P06733 whole entry, looked up): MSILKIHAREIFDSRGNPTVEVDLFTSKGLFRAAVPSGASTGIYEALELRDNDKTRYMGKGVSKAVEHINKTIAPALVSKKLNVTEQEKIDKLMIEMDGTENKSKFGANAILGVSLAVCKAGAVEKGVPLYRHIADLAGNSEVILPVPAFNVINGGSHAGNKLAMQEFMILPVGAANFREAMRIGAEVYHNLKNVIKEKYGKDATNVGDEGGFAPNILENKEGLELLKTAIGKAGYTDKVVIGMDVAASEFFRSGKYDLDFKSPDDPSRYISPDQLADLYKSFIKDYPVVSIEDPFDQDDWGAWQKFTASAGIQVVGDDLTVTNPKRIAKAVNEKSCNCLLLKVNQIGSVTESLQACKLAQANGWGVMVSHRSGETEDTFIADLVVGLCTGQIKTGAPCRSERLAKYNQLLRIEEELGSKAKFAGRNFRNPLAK
Chain of UniProt P42574 (P42574 whole entry, looked up): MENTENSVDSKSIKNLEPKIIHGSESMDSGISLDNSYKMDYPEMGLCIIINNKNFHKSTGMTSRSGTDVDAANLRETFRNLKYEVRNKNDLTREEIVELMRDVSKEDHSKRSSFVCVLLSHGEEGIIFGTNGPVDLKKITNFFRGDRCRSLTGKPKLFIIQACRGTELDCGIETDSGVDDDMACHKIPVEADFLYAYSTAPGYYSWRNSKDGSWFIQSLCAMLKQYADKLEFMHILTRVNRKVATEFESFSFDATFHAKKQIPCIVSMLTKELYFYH
Chain of UniProt P20073 (P20073 whole entry, looked up): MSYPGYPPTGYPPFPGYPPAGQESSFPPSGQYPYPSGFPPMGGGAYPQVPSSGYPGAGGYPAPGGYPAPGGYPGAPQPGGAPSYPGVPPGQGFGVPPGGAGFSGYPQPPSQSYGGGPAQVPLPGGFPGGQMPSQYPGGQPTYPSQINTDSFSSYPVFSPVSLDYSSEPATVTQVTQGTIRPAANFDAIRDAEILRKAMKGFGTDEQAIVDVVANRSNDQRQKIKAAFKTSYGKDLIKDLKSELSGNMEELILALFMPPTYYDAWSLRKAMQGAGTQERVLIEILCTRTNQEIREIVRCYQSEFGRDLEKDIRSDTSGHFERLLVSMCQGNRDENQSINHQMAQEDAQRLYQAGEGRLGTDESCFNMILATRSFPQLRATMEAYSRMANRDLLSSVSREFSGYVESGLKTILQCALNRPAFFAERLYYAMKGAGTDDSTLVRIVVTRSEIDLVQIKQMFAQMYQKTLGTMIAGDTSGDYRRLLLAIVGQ
Chain of UniProt P50395 (P50395 whole entry): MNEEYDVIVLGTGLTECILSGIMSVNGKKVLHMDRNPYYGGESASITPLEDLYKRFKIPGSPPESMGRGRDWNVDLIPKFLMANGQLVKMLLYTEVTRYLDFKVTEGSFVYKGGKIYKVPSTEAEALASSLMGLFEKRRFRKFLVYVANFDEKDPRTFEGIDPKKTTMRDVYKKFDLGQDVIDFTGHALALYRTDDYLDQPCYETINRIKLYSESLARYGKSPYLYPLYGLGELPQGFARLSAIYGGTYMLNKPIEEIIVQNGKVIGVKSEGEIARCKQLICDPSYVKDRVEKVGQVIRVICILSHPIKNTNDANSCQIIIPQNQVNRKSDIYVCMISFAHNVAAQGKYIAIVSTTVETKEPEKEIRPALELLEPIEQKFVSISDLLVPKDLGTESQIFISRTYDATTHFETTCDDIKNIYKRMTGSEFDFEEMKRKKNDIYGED
Chain of UniProt P17706 (P17706 whole entry): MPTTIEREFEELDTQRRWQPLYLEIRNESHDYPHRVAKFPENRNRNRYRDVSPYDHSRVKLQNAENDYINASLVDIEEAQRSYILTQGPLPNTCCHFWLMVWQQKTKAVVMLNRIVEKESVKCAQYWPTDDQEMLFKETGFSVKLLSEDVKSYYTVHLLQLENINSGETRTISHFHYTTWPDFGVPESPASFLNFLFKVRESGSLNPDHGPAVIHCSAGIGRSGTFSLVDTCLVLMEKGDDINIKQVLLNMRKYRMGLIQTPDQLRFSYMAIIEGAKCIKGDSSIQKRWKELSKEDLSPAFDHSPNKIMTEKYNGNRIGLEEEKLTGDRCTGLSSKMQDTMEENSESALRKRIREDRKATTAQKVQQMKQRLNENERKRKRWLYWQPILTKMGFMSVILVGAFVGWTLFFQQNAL
Chain of UniProt P17858 (P17858 whole entry, looked up): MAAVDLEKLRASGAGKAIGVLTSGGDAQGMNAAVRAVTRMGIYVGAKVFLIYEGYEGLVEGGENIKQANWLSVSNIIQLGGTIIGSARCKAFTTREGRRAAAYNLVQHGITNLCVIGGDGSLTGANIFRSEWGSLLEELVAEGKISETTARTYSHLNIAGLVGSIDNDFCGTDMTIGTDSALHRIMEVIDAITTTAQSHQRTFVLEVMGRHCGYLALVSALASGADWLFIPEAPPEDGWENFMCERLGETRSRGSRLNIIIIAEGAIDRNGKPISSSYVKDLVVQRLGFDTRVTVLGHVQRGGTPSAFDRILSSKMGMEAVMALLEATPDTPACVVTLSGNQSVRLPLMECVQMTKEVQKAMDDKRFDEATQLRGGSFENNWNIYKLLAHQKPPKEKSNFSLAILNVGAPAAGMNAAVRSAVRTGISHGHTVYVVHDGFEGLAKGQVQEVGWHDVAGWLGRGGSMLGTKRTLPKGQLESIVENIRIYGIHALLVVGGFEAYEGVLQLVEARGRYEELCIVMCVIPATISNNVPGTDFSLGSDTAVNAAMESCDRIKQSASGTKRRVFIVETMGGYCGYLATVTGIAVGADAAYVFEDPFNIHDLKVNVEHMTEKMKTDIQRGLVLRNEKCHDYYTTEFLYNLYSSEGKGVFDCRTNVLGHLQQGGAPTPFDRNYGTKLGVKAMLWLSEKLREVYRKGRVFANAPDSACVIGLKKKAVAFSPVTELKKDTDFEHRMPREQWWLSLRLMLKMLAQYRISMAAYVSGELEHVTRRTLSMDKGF
Chain of UniProt P08574 (P08574 whole entry, looked up): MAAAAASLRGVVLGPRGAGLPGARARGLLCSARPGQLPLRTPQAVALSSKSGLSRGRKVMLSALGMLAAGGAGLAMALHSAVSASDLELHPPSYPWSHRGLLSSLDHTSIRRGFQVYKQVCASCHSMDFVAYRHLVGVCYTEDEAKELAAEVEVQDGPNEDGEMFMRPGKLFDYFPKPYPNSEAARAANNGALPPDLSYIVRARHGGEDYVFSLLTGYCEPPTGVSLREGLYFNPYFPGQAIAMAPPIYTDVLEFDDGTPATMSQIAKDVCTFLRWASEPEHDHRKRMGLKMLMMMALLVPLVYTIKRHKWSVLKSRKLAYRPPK
Chain of UniProt P49915 (P49915 whole entry, looked up): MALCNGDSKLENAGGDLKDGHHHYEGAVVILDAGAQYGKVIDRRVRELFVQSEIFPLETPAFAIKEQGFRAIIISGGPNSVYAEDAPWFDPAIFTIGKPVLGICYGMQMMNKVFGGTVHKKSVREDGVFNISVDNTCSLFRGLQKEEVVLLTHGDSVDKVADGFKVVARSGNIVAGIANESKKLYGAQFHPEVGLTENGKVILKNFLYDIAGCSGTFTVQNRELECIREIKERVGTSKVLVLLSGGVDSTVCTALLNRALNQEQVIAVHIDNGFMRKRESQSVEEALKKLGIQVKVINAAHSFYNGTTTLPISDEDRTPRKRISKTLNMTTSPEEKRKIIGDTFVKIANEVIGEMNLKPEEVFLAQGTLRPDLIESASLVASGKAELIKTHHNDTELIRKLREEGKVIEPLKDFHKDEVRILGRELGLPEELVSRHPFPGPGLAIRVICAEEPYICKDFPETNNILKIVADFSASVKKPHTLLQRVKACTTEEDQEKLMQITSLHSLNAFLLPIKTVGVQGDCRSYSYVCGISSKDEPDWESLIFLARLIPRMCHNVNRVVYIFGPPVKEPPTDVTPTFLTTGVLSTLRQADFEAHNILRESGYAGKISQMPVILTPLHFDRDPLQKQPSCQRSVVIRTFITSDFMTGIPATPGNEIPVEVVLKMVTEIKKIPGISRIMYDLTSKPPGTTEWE
Chain of UniProt O95983 (O95983 whole entry, looked up): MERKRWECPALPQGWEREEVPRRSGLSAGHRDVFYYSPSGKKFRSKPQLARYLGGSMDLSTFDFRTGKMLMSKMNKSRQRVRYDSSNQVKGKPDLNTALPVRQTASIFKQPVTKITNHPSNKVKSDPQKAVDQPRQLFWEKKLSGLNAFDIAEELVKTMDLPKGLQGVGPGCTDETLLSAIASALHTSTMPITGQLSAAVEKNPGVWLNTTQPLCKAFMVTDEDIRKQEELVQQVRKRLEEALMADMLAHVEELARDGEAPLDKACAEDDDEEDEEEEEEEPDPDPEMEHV
Chain of UniProt P33992 (P33992 whole entry, looked up): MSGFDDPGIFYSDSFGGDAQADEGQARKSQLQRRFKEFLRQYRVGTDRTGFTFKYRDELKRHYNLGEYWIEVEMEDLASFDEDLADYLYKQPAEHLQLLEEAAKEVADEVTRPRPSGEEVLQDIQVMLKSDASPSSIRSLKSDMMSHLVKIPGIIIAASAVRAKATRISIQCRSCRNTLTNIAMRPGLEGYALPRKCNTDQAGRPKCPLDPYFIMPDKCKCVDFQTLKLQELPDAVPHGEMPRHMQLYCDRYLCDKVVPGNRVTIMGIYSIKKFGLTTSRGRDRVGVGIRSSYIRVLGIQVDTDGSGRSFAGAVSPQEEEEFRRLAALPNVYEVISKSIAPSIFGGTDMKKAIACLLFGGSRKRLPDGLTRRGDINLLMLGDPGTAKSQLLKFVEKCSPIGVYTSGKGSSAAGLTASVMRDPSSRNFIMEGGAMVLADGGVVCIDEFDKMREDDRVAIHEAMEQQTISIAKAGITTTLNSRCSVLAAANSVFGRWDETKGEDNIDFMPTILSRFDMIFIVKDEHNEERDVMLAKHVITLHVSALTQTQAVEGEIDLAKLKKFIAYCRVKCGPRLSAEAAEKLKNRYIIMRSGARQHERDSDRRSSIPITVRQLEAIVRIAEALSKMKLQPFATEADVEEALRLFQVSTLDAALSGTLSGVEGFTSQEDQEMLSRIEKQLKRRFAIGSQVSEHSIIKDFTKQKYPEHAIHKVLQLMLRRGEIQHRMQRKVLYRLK

| Target | log2 ratio of iodoacetamide-alkyne labeling |
| --- | --- |
| UniProt O96017_C385 | 0.227 |
| GMPS C631 (UniProt P49915) | 0.369 |
| GDI2 C202 (UniProt P50395) | -0.0158 |
| ATP1A1 C428 (UniProt P05023) | 0.234 |
| HNRNPA3 C85 (UniProt P51991) | 0.23 |
| PARP1 C128 (UniProt P09874) | 0.229 |
| UniProt P49591_C431 | -0.00377 |
| ACAA2 C116 (UniProt P42765) | 1.22 (active) |
| BPNT1 C206 (UniProt O95861) | 0.27 |
| OAT C306 (UniProt P04181) | 0.00204 |
| AARS C723 (UniProt P49588) | 0.264 |
| CASP3 C184 (UniProt P42574) | 0.259 |
| UniProt O95071_C739 | 0.0375 |
| POLR1A C613 (UniProt O95602) | 0.472 |
| PFKL C170 (UniProt P17858) | 0.343 |
| U2AF1L5 C67 (UniProt P0DN76) | 0.366 |
| CYC1 C219 (UniProt P08574) | 0.0599 |
| MYH9 C1379 (UniProt P35579) | 0.164 |
| SCP2 C94 (UniProt P22307) | 0.136 |

| Target | log2 ratio of iodoacetamide-alkyne labeling |
| --- | --- |
| SHMT1 C96 (UniProt P34896) | 0.0443 |
| PTPN2 C330 (UniProt P17706) | 0.608 |
| MCM5 C219 (UniProt P33992) | 1.34 (active) |
| ENO1 C389 (UniProt P06733) | 0.125 |
| MBD3 C172 (UniProt O95983) | 0.114 |
| VDAC2 C210 (UniProt P45880) | 1.39 (active) |
| EEF2 C557 (UniProt P13639) | -0.298 |
| LRPPRC C208 (UniProt P42704) | 0.123 |
| MCC C714 (UniProt P23508) | 0.565 |
| AKT2 C297 (UniProt P31751) | 0.698 |
| ANXA7 C285 (UniProt P20073) | 0.0794 |
| TMPO C570 (UniProt P42166) | 1.16 (active) |
| LTA4H C8 (UniProt P09960) | 0.273 |
| ACSL3 C652 (UniProt O95573) | -0.112 |
| IDH2 C154 (UniProt P48735) | 0.393 |
| RPL3 C253 (UniProt P39023) | 0.582 |
| RPL4 C96 (UniProt P36578) | 1.24 (active) |
| CA2 C205 (UniProt P00918) | -0.11 |
